This is one part of a sample in which hits are shown more often than they occur.
DUX4 txn inh = inhibitors of DUX4-driven ZSCAN4 reporter expression, primary screen, 293T cells, Gaussia and Italica luciferase. 293T-iDUX4 ZSCAN4-Gaussia luciferase reporter, 24 h; hits give low values. activity change, negative = inhibition, % (no concentration beside the values). 0.8% of 37,000 active;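 active means mean inhibition of at least 10% in the main channel, exceeding the control channel by a set limit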
Of the large screens only hits and unclear results are named; the others gave an inactive call; ! = not active in a repeat.

O=C(C[C@H]1CC[C@H]2[C@@H](COC[C@@H](O)CN2Cc2cccc(C(F)(F)F)c2)O1)NCc1ccc(Cl)cc1	none
C[C@H](CO)N1C[C@H](C)[C@@H](CN(C)Cc2cccnc2)Oc2cc(/C=C/c3ccccc3)ccc2S1(=O)=O	none
O=C(c1ccncc1)N1C[C@@H]2N[C@H](C1)C2c1ccc(/C=C/c2ccccc2)cc1 (stereo partly drawn)	none
COc1ccc(NC(=O)Nc2ccc3c(c2)[C@H]2C[C@@H](CC(=O)NCCc4ccccc4)O[C@@H](CO)[C@H]2O3)cc1	none
C[C@H](CO)N1C[C@H](C)[C@@H](CN(C)Cc2cccc(O)c2)OCc2ccccc2-c2ccccc2C1=O	none
C/C=C/c1ccc(C2[C@H]3CNC[C@@H]2N3Cc2nccs2)cc1 (stereo partly drawn)	none
CCS(=O)(=O)N1CC2(CN(Cc3ccccc3F)[C@@H](CO)c3[nH]c4cc(OC)ccc4c32)C1	DUX4 txn inh -45.9
N#Cc1cccc(-c2ccc(C3[C@@H]4CN(S(=O)(=O)c5ccccc5)C[C@H]3N4)cc2)c1 (stereo partly drawn)	DUX4 txn inh -41!
Fc1cccc(CN2[C@@H]3CNC[C@H]2C3c2ccc(-c3ccccc3)cc2)c1 (stereo partly drawn)	none
O=C(C[C@H]1C[C@H]2c3cc(NC(=O)Cc4ccncc4)ccc3O[C@H]2[C@H](CO)O1)NCc1cccc(F)c1	DUX4 txn inh -29.9
O=C(c1ccccc1F)N1CC[C@@H]2[C@H](CO)Nc3ccc(C#Cc4ccc(F)cc4)cc3[C@@H]21	DUX4 txn inh -33
COCC(=O)N1CC2(C1)[C@H](c1ccccc1)[C@@H](CO)N2Cc1ccccc1OC	none
CC(C)NC(=O)N(C)C[C@@H]1Oc2ncc(Br)cc2C(=O)N([C@H](C)CO)C[C@@H]1C	none
O=C(C[C@@H]1CC[C@H]2[C@@H](COC[C@@H](O)CN2C(=O)c2ccccc2)O1)NCCCN1CCOCC1	none
COc1ccc(C#Cc2ccc3c(c2)[C@@H]2[C@@H](CCN2C(=O)c2ccccc2F)[C@@H](CO)N3)cc1	none
CO[C@H]1CN(C)C(=O)c2cc(NC(=O)C3CC3)ccc2OC[C@@H](C)N(C(=O)c2ccccn2)C[C@@H]1C	none
N#C[C@H]1[C@@H](c2ccc(C#CC3CCCCC3)cc2)[C@@H](CO)N1C(=O)c1cccc(F)c1	none
C(=C\c1ccc(C2[C@@H]3CN(Cc4ccccn4)C[C@H]2N3)cc1)/c1ccccc1 (stereo partly drawn)	DUX4 txn inh -32
O=C(C[C@@H]1C[C@H]2c3cc(NC(=O)Nc4ccc(C(F)(F)F)cc4)ccc3O[C@H]2[C@H](CO)O1)NCCc1ccccc1	DUX4 txn inh -47
CN1c2ccc(Br)cc2[C@H]2[C@H](CCN2S(=O)(=O)c2ccccc2F)[C@@H]1CO	none
O=C(C[C@H]1CC[C@@H]2[C@H](COC[C@@H](O)CN2CCC(F)(F)F)O1)N1CCC(Cc2ccccc2)CC1	none
COc1ccccc1S(=O)(=O)N1C[C@@H]2N[C@H](C1)C2c1ccc(-c2ccncc2)cc1 (stereo partly drawn)	none
C[C@@H]1CN([C@H](C)CO)S(=O)(=O)c2ccc(C3=CCCCC3)cc2O[C@H]1CN(C)S(=O)(=O)c1cn(C)cn1	none
COc1ccc(NC(=O)N2CCCCN3[C@@H](CO)[C@H](c4ccc(C#CCC(C)C)cc4)[C@@H]3C2)cc1	none
CN(C)C(=O)c1ccc(-c2ccc3c(c2)[C@H]2[C@H](CCN2S(=O)(=O)c2cn(C)cn2)[C@H](CO)N3)cc1	none
O=C(Cc1ccncc1)N1C[C@@H]2N[C@H](C1)C2c1ccc(-c2ccccc2)cc1 (stereo partly drawn)	none
COCC(=O)Nc1ccc2c(c1)C(=O)N(C)C[C@@H](OC)[C@H](C)CN(C(=O)c1ccncc1)[C@@H](C)CO2	none
OC[C@@H]1[C@H](c2ccc(-c3cccc(F)c3)cc2)[C@H]2CN(CCC(F)(F)F)CCCCN12	DUX4 txn inh -47
Cc1ccccc1-c1ccc([C@H]2[C@H]3CN(C(=O)Nc4cccc(F)c4)CCCCN3[C@H]2CO)cc1	none
CO[C@H]1CN(C)C(=O)c2ccc(NC(=O)CC(F)(F)F)cc2OC[C@H](C)N(C(=O)C2CCOCC2)C[C@H]1C	none
CO[C@H]1CN(C)C(=O)c2ccc(NC(C)=O)cc2OC[C@@H](C)N(C(=O)c2ccccc2)C[C@H]1C	none
Cc1cccc(-c2ccc(C3[C@@H]4CN(C(=O)C5CCOCC5)C[C@H]3N4)cc2)c1 (stereo partly drawn)	none
COc1ccc(-c2cnc3c(c2)C(=O)N([C@@H](C)CO)C[C@H](C)[C@H](CN(C)Cc2ccc(C(=O)O)cc2)O3)cc1	none
N#Cc1ccc(-c2ccc3c(c2)[C@@H]2[C@@H](CCN2C(=O)Cc2ccccc2)[C@H](CO)N3)cc1	none
C[C@H](CO)N1C[C@H](C)[C@H](CN(C)Cc2ccc(O)cc2)OCc2ccccc2-c2ccccc2C1=O	none
CO[C@@H](CN(C)C(=O)c1ccc2c(c1)OCO2)[C@@H](C)CN([C@@H](C)CO)S(=O)(=O)c1ccccc1	none
COc1ccccc1CN1[C@H](CO)[C@@H](c2ccccc2)C12CN(C(C)=O)C2	none
C[C@@H]1CN([C@H](C)CO)C(=O)c2cc(NC(=O)C3CCCCC3)ccc2O[C@@H](C)CCCCO[C@H]1CN(C)C(=O)CCC(F)(F)F	none
C[C@@H]1CN([C@@H](C)CO)C(=O)c2ccccc2-c2ccccc2CO[C@@H]1CN(C)Cc1cccc(F)c1	none
O=C(C[C@@H]1C[C@H]2c3cc(NC(=O)Cc4ccncc4)ccc3O[C@H]2[C@@H](CO)O1)NCc1cccc(F)c1	none
Cc1ccc(S(=O)(=O)N2C[C@@H]3N[C@H](C2)C3c2ccc(-c3cccc(C#N)c3)cc2)cc1 (stereo partly drawn)	DUX4 txn inh -43!
COc1cccc(CN2C[C@@H]3N[C@H](C2)C3c2ccc(-c3ccccc3F)cc2)c1 (stereo partly drawn)	DUX4 txn inh -19!
CCC(=O)Nc1ccc2c(c1)C(=O)N(C)C[C@H](OC)[C@H](C)CN(C(=O)c1ccc(F)cc1)[C@H](C)CO2	none
COc1ccc(NC(=O)Nc2ccc3c(c2)[C@@H]2C[C@@H](CC(=O)N[C@@H](C)c4ccccc4)O[C@H](CO)[C@@H]2O3)cc1	none
O=C(NC1CCCC1)N1CCCCN2[C@H](C1)[C@H](c1ccc(-c3cccnc3)cc1)[C@@H]2CO	none
C[C@@H]1CN([C@@H](C)CO)C(=O)CCCn2nncc2CO[C@H]1CN(C)Cc1cccc(O)c1	none
CN(C)C(=O)c1cccc(-c2ccc([C@@H]3[C@@H](CO)N4CCCCN(C(=O)C5CCC5)C[C@H]34)cc2)c1	none
C[C@H](CO)N1C[C@H](C)[C@H](CN(C)Cc2ccc3c(c2)OCO3)OCc2ccccc2-c2ccccc2C1=O	none
O=C(C[C@H]1CC[C@@H]2[C@H](COC[C@@H](O)CN2C(=O)c2ccccc2F)O1)N1CCN(c2ccccc2)CC1	none
O=C(C[C@@H]1CC[C@@H]2[C@H](COC[C@H](O)CN2Cc2ccccc2)O1)NCCCN1CCOCC1	none
CN(C)C(=O)c1cccc(-c2ccc(C3[C@@H]4CN(Cc5cncnc5)C[C@H]3N4)cc2)c1 (stereo partly drawn)	none
C[C@@H]1CN([C@@H](C)CO)C(=O)c2ccccc2-c2ccccc2CO[C@@H]1CN(C)Cc1ccc(C(F)(F)F)cc1	none
Cc1cc(C(=O)Nc2ccc3c(c2)C(=O)N(C)[C@@H]2CC[C@H](CC(=O)N[C@@H](C)c4ccccc4)O[C@H]2CO3)no1	none
C[C@@H]1CN([C@H](C)CO)C(=O)c2ccccc2-c2ccccc2CO[C@@H]1CN(C)Cc1cccc(F)c1	none
O=C(Cc1ccncc1)N1C[C@@H]2N[C@H](C1)C2c1ccc(/C=C/c2ccccc2)cc1 (stereo partly drawn)	DUX4 txn inh -28!
COc1ccc2c3c([nH]c2c1)[C@@H](CO)N(Cc1ccccc1F)CC31CN(C)C1	none
